Screening results (PubChem)
SUMO Mot1 rescue: blocks SUMOylation pathway, rescuing yeast Mot1-301 growth | S. cerevisiae Mot1-301 growth rescue, ATP luminescence, 38.5C; percent above DMSO median, 100 means doubled | growth rescue, % at 18.8 µM | 1% of 320,000 active;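 active = every valid replicate shows activation above 250% relative to neutral control wells; inactive = the rest, any valid replicate at or below 250%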;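 note: OY570 slx delta 5 strain wells were the positive control but not used for scaling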
Efflux pump mplx: antifungal efflux pump inhibition, Nile Red retention. S. cerevisiae Candida pump triplex. inhibition, % at 10 µM. 0.44% of 330,000 active. AID 485275;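 active = plate passing quality check with inhibition over a set limit, or well fluorescence over plate mean plus 4 SD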;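 note: Nile Red retained in pooled yeast measured as flow cytometry median fluorescence; 0% = buffer negative control and 100% = Enniatin B positive control; higher means more Nile Red kept so more efflux inhibition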
ALR H2O2 inh: inhibitors of human sulfhydryl oxidase ALR | inhibition, % (no concentration beside the values) | purified ALR, DTT oxidation, H2O2 HRP-luminol luminescence | 3.8% of 290,000 active | P55789;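 active = mean replicate inhibition above about 79%, with every replicate also reaching it, limit read from the data; inconclusive = only one of the two criteria met; inactive = mean below limit and not every replicate reaching it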
VLA-4 inh: inhibition in a human VLA-4 binding assay; inhibition, % (about 7 µM as worked out from the volumes in the protocol); P13612; VLA-4 expressing cells, ligand binding flow cytometry; 0.2% of 330,000 active; in the data active = inhibition above about 50%
AHR activator: activators of human aryl hydrocarbon receptor; P35869; AHR-responsive luciferase reporter cells, luminescence; activation, % at 5 µM; 2.5% of 320,000 active; in the data active = activation above about 47%;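 note: 0% = vehicle wells and 100% = reference agonist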
Target sequence (P35869 whole entry, looked up): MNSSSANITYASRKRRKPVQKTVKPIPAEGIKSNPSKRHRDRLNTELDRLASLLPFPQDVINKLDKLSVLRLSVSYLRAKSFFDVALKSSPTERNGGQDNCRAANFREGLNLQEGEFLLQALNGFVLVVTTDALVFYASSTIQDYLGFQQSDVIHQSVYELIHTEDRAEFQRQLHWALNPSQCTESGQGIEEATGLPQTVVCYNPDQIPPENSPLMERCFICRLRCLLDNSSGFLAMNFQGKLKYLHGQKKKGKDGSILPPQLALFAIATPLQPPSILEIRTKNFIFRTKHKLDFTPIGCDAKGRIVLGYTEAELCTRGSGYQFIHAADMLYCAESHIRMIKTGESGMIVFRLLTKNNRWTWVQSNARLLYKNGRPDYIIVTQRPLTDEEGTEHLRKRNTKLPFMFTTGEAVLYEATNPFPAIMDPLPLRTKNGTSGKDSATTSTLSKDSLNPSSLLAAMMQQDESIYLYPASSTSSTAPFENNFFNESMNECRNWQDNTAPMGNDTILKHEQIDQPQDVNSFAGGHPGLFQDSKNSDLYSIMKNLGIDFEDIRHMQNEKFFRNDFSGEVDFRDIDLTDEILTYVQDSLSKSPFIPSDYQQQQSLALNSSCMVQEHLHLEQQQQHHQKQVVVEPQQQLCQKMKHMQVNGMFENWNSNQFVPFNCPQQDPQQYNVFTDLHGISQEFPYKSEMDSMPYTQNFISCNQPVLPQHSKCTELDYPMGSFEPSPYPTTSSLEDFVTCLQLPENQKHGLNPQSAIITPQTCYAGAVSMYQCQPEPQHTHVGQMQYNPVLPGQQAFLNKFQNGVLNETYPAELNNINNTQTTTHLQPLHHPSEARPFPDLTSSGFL
Bfl-1 A1 inh: inhibitors of the anti-apoptotic protein A1, read as caspase activation | caspase activation, % (no concentration beside the values) | 0.066% of 330,000 active | AID 2462 | MEF A1-2A-BIM cells, Caspase-Glo 3/7 luminescence, 3 h; percent of clofoctol response, vehicle zero;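 active = over half of replicate activation scores above 10%, or exactly half above 10 with the replicate mean above 10; inconclusive = replicate mean below 10 yet half the replicates above 10; inactive = over half of replicates below 10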
Active calls of the source: *; ? = inconclusive; nt = not tested or not shown. This is a sample that favours compounds with a hit; in the whole collection about 7.2% have one here.

SMILES	SUMO Mot1 rescue	Efflux pump mplx	ALR H2O2 inh	VLA-4 inh	AHR activator	Bfl-1 A1 inh
CC(=O)Nc1cccc(NC(=O)CSc2nc(=O)n(Cc3ccncc3)c3c2CCC3)c1	-8	0	99*	-11	-2	-1
CC(=O)Nc1ccc(NC(=O)CSc2nc(C)nc3sc(C)c(C)c23)cc1	12	0	-14	15	1	0
CCOC(=O)N1CCC(NC(=O)CSCc2nc(-c3ccc(OC)c(OC)c3)oc2C)CC1	-11	0	98*	-23	0	0
Fc1ccc2c(c1)C1OCCCC1C(c1ccccc1)N2 (stereo not given)	93	0	88*	17	1	0
CC1(C)CC(=O)C2=C(C1)NC(=O)NC2c1ccc([N+](=O)[O-])cc1 (stereo not given)	-15	0	nt	3	1	0
Cc1cccc(NC(=S)NNc2cccc(Cl)c2)c1	179	0	20	-4	53*	0
CC1CCc2sc(C(=O)NCCCn3ccnc3)cc2C1 (stereo not given)	1	0	-10	24	51*	-1
COc1ccc(C2CC23N=C(c2ccccc2)OC3=O)cc1 (stereo not given)	33	0	97*	11	0	0
CCn1c(-c2ccccc2)c[nH]c1=S	nt	0	99*	-4	1	-1
Cc1cc(C(=O)Nc2ccccc2N2CCCCC2)no1	69	0	4	4	0	1
O=C(CCC(=O)N1CCN(c2ccccc2)CC1)Nc1nnc(C2CCCCC2)s1	-9	0	-5	-1	-2	1
CC(=O)c1ccc(-n2c(-c3cc(-c4ccco4)[nH]n3)n[nH]c2=S)cc1	0	0	?	13	2	-1
N/C(=N\O)c1ccc(N2CCN(c3ncccc3C(F)(F)F)CC2)nc1	112	0	91*	3	3	-1
CCOC(=O)N1CCN(C(=O)CSc2ccc(-c3ccc(OC)cc3)nn2)CC1	195	0	-5	4	4	-1
O=c1c2ccccc2nc(/C=C/c2ccccc2)n1CCc1ccccc1	9	0	50	-9	9	1
CCCOc1ccc(-c2nc(OC)c3ccccc3n2)cc1	-3	0	-3	11	77*	0
CCOc1ccccc1OCC(=O)Nc1ccc(S(=O)(=O)Nc2nc(C)cc(C)n2)cc1	-18	0	95*	-14	3	0
COc1cc(/C=N/Nc2ccccn2)ccc1OCC(C)C	75	0	nt	11	71*	-2
O=C(O)/C=C/C(=O)Nc1ccc(Cc2ccc(NC(=O)/C=C/C(=O)O)cc2)cc1	1	0	99*	21	1	0
COc1cc(/C(C)=N/NC(=O)Cc2c(C)[nH][nH]c2=O)ccc1O	-9	-1	99*	-10	1	1
Cn1ncc(Cl)c1C(=O)NCc1ccc(Cl)cc1	-6	0	-1	-5	0	-1
CCOC(=O)Cc1csc(NC(=O)CSc2nc(=O)[nH]c3c2CCCC3)n1	255	0	96*	21	0	-1
CCOc1cccc(/C=N/NC(=O)c2cccnc2)c1O	0	0	?	12	14	-2
O=C(NCC1CCN(C(=O)c2ccc([N+](=O)[O-])cc2)CC1)C(=O)Nc1ccccc1	-11	0	1	-10	-3	1
CCOCCCNC(=O)/C(C#N)=C/c1ccc(C(=O)OC)cc1	-8	0	37	1	0	-1
CCc1nnc(NC(=O)c2cc(-c3ccncc3)nc3ccccc23)s1	3	0	-2	5	62*	0
CCc1ccccc1NC(=S)N(Cc1ccc(C(=O)O)cc1)Cc1ccc(OC)c(OC)c1	0	0	-8	8	1	1
O=C(OCc1ccccc1F)c1cc2ccccc2cc1O	-6	0	1	1	4	0
CC(C)(C)NC(=O)CCCSc1nc2ccccc2s1	-7	0	39	3	22	-1
O=S(=O)(Nc1ccccn1)c1cnc(Cl)c(Br)c1	52	0	0	5	0	0
